Experimental data reported in PMC12136788.
Numbering of substitutions follows the chain as printed. Whole data set: some 5,800 sequences, median “enrichment r” near 0.54, cut for the highest 2% near 16. Many of the other results were omitted from the sample, so the highest values are more common in it than they were.

B1: chr12:54350855:54350965:+|3pUTR|ENSG00000111481|msi1|FALSE|unique (ssRNA)
RNA: GGGAGUUCUACAGUCCGACGAUCUUGCCCUGACAUUUUUGUAAAUUCUGUGCCCUUUGCUGUAGCUACACUUCAGAUUAAAGUAGGAGAAAGAAUGUGCUGAGUGUUUUCCUCCCUUUGCCUCUACCUGGCCCUCAUCCCAACCAACAGAGGAUUGAGCAUCA
B2: chr9:86945015:86945116:-|3pUTR|ENSG00000180447|msi1|FALSE|unique (ssRNA)
RNA: GGGAGUUCUACAGUCCGACGAUCUUGGUUUUGGAUAAGUUUGAGCCCUUGACCUUAAUUUCAUUGCUACCACUCUGAUCUCUUAGCACAUUUCUUAGGAUUAAGGGUCCAAAAAUGCUGAUCUAAGGGGUUGCCAUGGUGUUGCAACAGAGGAUUGAGCAUCA
B3: chr5:172042892:172042993:-|3pUTR|ENSG00000072786|msi1|total|mutant (ssRNA)
RNA: GGGAGUUCUACAGUCCGACGAUCGAUUCUCCCGCUUCAACCUUGAGCCGCUGGGACGACAGAUACAUGCUACUGCACCCAGCCCGGUUAAGGUUCUGUAUACUCUGUCUUUCUAAAGCAAUUCCCUGGAAAUUUUCUCAACAUCAACAGAGGAUUGAGCAUCA
B4: chr9:69711526:69711627:-|3pUTR|ENSG00000188647|unk|FALSE|unique (ssRNA)
RNA: GGGAGUUCUACAGUCCGACGAUCGAACUGCUGUAGUCUUCUGCAAUCAGUCUCUGUAUUGGUAUAUCCAGUACUAUCGGGUUUAGGUUCUUUUUAUUUUUCCUUAAAUCUUACUUGUUUCUAGCGUCUUAAGAGUGGUAAUGGCAACAGAGGAUUGAGCAUCA
B5: chr22:49888080:49888186:+|3pUTR|ENSG00000100426|unk|FALSE|unique (ssRNA)
RNA: GGGAGUUCUACAGUCCGACGAUCUGGCUUAUUAACAGGGAAGAAGCUUGUUAUAUUCCAGUUGUAAGAAUAGCCUUAGUGUUUAGAUUUUUUUAUGAUAGGGAAGAUGCGGCCAUCACUGGGAUAUUUUCAAAUCCCAAGGACCAACAGAGGAUUGAGCAUCA
B6: chr19:35555165:35555334:-|CDS|ENSG00000105675|control|control|control (ssRNA)
RNA: GGGAGUUCUACAGUCCGACGAUCGGCCGUCACGGGGGAUGGUGUGAAUGACUCCCCAGCUCUGAAGAAGGCAGACAUCGGAGUAGCCAUGGGCAUCGCUGGCUCAGAUGCUGCCAAAAAUGCAGCUGACAUGAUCCUGCUGGACAACAGAGGAUUGAGCAUCA
B7: chr7:39987650:39987751:+|CDS|ENSG00000065883|unk|total|mutant (ssRNA)
RNA: GGGAGUUCUACAGUCCGACGAUCUCCCGGCAUUCAAGAUCUCGCCGCAGGCACAGAUUGUCCCGAUCCAGAAGUCGUCAUUCCCGUAUUUCUCCCCGCACACUAACUCUGAAGAGCCGCCUGGCAGCUGAAUUGAACAAGAAUCAACAGAGGAUUGAGCAUCA
B8: chr7:158734047:158734148:-|3pUTR|ENSG00000117868|msi1_unk|FALSE|overlapping (ssRNA)
RNA: GGGAGUUCUACAGUCCGACGAUCCUACCCGGAACACACCCUCUCACAGACGUACCAAUGUUAUUUUUAUAAUUUCAUGGAUUUAGUUAUACAUACCUUAAUAGUUUUAUAAAAUUGUUGACAUUUCAGGCAAAUUUGGCCAAUCAACAGAGGAUUGAGCAUCA
B9: chrX:129805617:129805718:-|3pUTR|ENSG00000188706|msi1|FALSE|unique (ssRNA)
RNA: GGGAGUUCUACAGUCCGACGAUCUCUUUUCCCAUUAGAUAUAUGUAAGUAGUUGUAGUAGAGAUAAUAAUUGACAUUUCUCGUAGACUACCCAGAAACUUUUUUAAUACCUGUGCCAUUCUCAAUAAGAAUUUAUGAGAUGCCCAACAGAGGAUUGAGCAUCA
B10: chrX:129805617:129805718:-|3pUTR|ENSG00000188706|msi1|total|mutant (ssRNA)
RNA: B9 RNA with U35C, A36C, U49C, A50C, U55C, A56C, U58C, A59C, U83C, A84C
B11: chr1:6224442:6224573:-|3pUTR|ENSG00000116237|msi1_unk|FALSE|overlapping (ssRNA)
RNA: GGGAGUUCUACAGUCCGACGAUCCUAUACAAUUUUAAAAAUACUUCCUCAUAGGAUGCUUUGGCCCUUCAUCUAUUUAAUCAUAGCUACAUACCUAUUUUUUAUAAGUAGCAGUACACAUUCAAAGGGGUAUUCCUAGCUCAACAACAGAGGAUUGAGCAUCA
B12: chr11:69653362:69653473:+|3pUTR|ENSG00000110092|msi1_unk|FALSE|overlapping (ssRNA)
RNA: GGGAGUUCUACAGUCCGACGAUCACUGCCAUGUACUAGUUUUAGUUUUCUCUUAGAACAUUGUAUUACAGAUGCCUUUUUUGUAGUUUUUUUUUUUUUUAUGUGAUCAAUUUUGACUUAAUGUGAUUACUGCUCUAUUCCAAACAACAGAGGAUUGAGCAUCA
B13: chr21:25881503:25881610:-|3pUTR|ENSG00000142192|msi1_unk|FALSE|overlapping (ssRNA)
RNA: GGGAGUUCUACAGUCCGACGAUCACAAACCCGUUUUAUGAUUUACUCAUUAUCGCCUUUUGACAGCUGUGCUGUAACACAAGUAGAUGCCUGAACUUGAAUUAAUCCACACAUCAGUAAUGUAUUCUAUCUCUCUUUACAUUUCAACAGAGGAUUGAGCAUCA
B14: chr7:158734047:158734148:-|3pUTR|ENSG00000117868|msi1_unk|total|mutant (ssRNA)
RNA: B8 RNA with U83C, A84C, U101C, A102C
B15: chr2:165880514:165880799:-|CDS|ENSG00000123607|control|control|control (ssRNA)
RNA: GGGAGUUCUACAGUCCGACGAUCGAUGGCAUGGAAAUAUAGCAAUCGGACAAAUCCGGCAGUAGGUGAGUUUGGCAAUCACCUAGAUUUUUCACAGAAAAAUUAUGUUGUAUUUAUUAAUUUUCAUUUAAAUGCAUUUGAUUUCAACAGAGGAUUGAGCAUCA
B16: chr12:68839811:68839877:+|CDS_3pUTR|ENSG00000135679|msi1_unk|FALSE|overlapping (ssRNA)
RNA: GGGAGUUCUACAGUCCGACGAUCAUAAGCCCUGCCCAGUAUGUAGACAACCAAUUCAAAUGAUUGUGCUAACUUAUUUCCCCUAGUUGACCUGUCUAUAAGAGAAUUAUAUAUUUCUAACUAUAUAACCCUAGGAAUUUAGACCAACAGAGGAUUGAGCAUCA
B17: chr11:69653362:69653473:+|3pUTR|ENSG00000110092|msi1_unk|total|mutant (ssRNA)
RNA: B12 RNA with U36C, A37C, U42C, A43C, U53C, A54C, U83C, A84C
B18: chr1:6224442:6224573:-|3pUTR|ENSG00000116237|msi1_unk|total|mutant (ssRNA)
RNA: B11 RNA with U51C, A52C, U83C, A84C, U108C, A109C, U136C, A137C
B19: chr19:9526975:9527076:-|3pUTR|ENSG00000130818|unk|total|mutant (ssRNA)
RNA: GGGAGUUCUACAGUCCGACGAUCCCUCUCAGACCUUCCAUCAUUACUAUAUUUCACUUUUAUGCCUAUAAACACACACAAAUCCGCAUAUGUAAUCUAAUACAUUGCCGCUAUUUUUCAGAAGUUAUCAGAUCAAUUAAGUAUCAACAGAGGAUUGAGCAUCA
B20: chr2:205797254:205797461:+|3pUTR|ENSG00000118257|msi1|total|mutant (ssRNA)
RNA: GGGAGUUCUACAGUCCGACGAUCUCACCCUCCCAUGAUGCGCAGUGUUCAGAAAGCUGGUAAGUCCCCGGGAUUUCCAGAAGCCGCCUGCAGAAGAAGGUAAGUUUGAAAGCCACUCCAGGGGUCCUGAUGCUGUCAUGCUCACAACAGAGGAUUGAGCAUCA
B21: chr1:233671823:233671924:+|3pUTR|ENSG00000135750|msi1|total|mutant (ssRNA)
RNA: GGGAGUUCUACAGUCCGACGAUCUGCUGCUGUGGUCCGAAGCAGAUUUUAUACUUUUAACUGGAAACUUUGGGGUUUGCAUUCCGAUCAUUCCGCUGAUGGCUAAACCGCAAAAUUUAUAUUCCGAAGCAAAAAAAAAAAGCACAACAGAGGAUUGAGCAUCA
B22: chr3:133826890:133826991:-|3pUTR|ENSG00000154917|unk|total|mutant (ssRNA)
RNA: GGGAGUUCUACAGUCCGACGAUCUUUGAACGUGUUUCAGAUGUCAUGUGUUCCGUUUUUAUAUGUGUGUACAUAAUUAUAUACCGAGACCGACUUGUGUAUACACCUUCCACAAACACAUCCUCACGGAGAUACAUGUGCUCACAACAGAGGAUUGAGCAUCA

Target: MSI1 full-length (mouse, UniProt Q61474 1-362)
Sequence (Q61474 whole entry): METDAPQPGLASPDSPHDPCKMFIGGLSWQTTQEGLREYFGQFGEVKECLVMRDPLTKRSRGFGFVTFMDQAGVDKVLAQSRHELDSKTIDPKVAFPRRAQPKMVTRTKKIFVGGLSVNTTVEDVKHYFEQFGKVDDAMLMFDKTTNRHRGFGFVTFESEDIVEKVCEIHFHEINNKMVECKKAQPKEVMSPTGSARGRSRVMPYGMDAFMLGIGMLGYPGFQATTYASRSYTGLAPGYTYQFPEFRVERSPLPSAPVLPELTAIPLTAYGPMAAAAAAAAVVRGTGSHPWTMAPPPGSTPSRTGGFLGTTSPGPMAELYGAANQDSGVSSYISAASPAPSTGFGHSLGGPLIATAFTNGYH
Assay: nsRBNS (natural sequence RNA bind-n-seq); RBNS binding buffer (assumed for nsRBNS): 25 mM Tris pH 7.5, 150 mM KCl, 3 mM MgCl2, 0.01% Triton X-100, 500 ug/ml BSA, 20 U/ml SUPERase-In, 4 C; UNK is unkempt and MSI1 is Musashi-1; names of the RNAs are library labels; protein concentration not given here; high values mean tight binding

Question: For B1, which binding signal is on record?
Answer: 0.649 enrichment R

Question: For B2, which binding signal is on record?
Answer: 0.273 enrichment R

Question: How did the binding signal turn out when B3 was run?
Answer: 0.391 enrichment R

Question: For B4, which binding signal is on record?
Answer: 3.44 enrichment R

Question: B5 was tested. Which binding signal did it give?
Answer: 11.3 enrichment R

Question: B6 was tested. Which binding signal did it give?
Answer: 0.465 enrichment R

Question: B7 was tested. Which binding signal did it give?
Answer: 0.458 enrichment R

Question: With B8 as the binder, how does the binding signal read?
Answer: 20.8 enrichment R

Question: Which binding signal does the source give for B9 here?
Answer: 71.9 enrichment R

Question: With B10 as the binder, how does the binding signal read?
Answer: 0.608 enrichment R

Question: How did the binding signal turn out when B11 was run?
Answer: 7.66 enrichment R

Question: Which binding signal does the source give for B12 here?
Answer: 32.9 enrichment R

Question: With B13 as the binder, how does the binding signal read?
Answer: 0.949 enrichment R

Question: Which binding signal does the source give for B14 here?
Answer: 0.582 enrichment R

Question: How did the binding signal turn out when B15 was run?
Answer: 0.379 enrichment R

Question: For B16, which binding signal is on record?
Answer: 3.21 enrichment R

Question: How did the binding signal turn out when B17 was run?
Answer: 1.65 enrichment R

Question: For B18, which binding signal is on record?
Answer: 18.3 enrichment R

Question: How did the binding signal turn out when B19 was run?
Answer: 9.57 enrichment R

Question: B20 was tested. Which binding signal did it give?
Answer: 0.483 enrichment R

Question: With B21 as the binder, how does the binding signal read?
Answer: 0.297 enrichment R

Question: B22 was tested. Which binding signal did it give?
Answer: 0.348 enrichment R
